For 40 molecules, Potency results are on record in PubChem BioAssay (NCATS).

Molecules are shown by their SMILES. Inconclusive results are not listed. Where a call stands in place of a potency, no number is given. Calls of active or inactive are those of the source. Calls come from the whole dose curve; as a rule, active = well fitted cell-killing curve with a large enough effect; inconclusive = small, poorly fitted or top-dose-only effect; inactive = flat fitted curve, though single readings scatter.
Potency is the fitted concentration of half-maximal effect.

The experiment can be described thus: Cell Viability - LYMP2-008 (AID 980). Note: nearly all actives have a fitted effect of over 60% in size. The settings on record: LYMP2-008 lymphoblastoid cell viability, qHTS; series mostly up to 92.2 µM. The source says: NIH Chemical Genomics Center [NCGC]
NIH Molecular Libraries Screening Centers Network [MLSCN]
National Institutes of Environmental Health Sciences [NIEHS]
National Toxicology Program [NTP]
We have developed a 1536-well cell-based assay for quantitative high throughput screening (qHTS) against a number of cell lines to determine in vitro cytotoxicity of small molecules. This particular assay uses a human lymphoblastoid cell line (LYMP2-008) purchased from Coriell Institute for Medical Research.
NCGC Assay Protocol Summary:
The CellTiter-Glo luminescent cell viability assay (Promega) is a homogeneous method to measure the number of viable cells in culture. The end point readout of this assay is based on quantitation of intracellular ATP, an indicator of metabolic activity, using the luciferase reaction. Luciferase catalyzes the oxidation of beetle Luciferin to oxyluciferin and light in the presence of ATP. The luminescent signal is proportional to amount of ATP present.
Using the CellTiter-Glo luminescent cell viability assay, the amount of cellular ATP was measured in the lymphoblastoid cell line with complete culture medium following compound treatment for 24 hours. The assay was performed in opaque white Kalypsys 1536-well plates. In the screen, tetraoctylammonium bromide was used as positive control. Library compounds were measured for their ability to cause acute toxicity in the cell line, as reflected by a decrease in intracellular ATP levels, in a concentration-dependent manner. […] AC50 values were determined from concentration-response data modeled with the standard Hill equation.
qHTS protocol for CellTiter Glo lymphoblastoid cellular assay
[Step] [Parameter] [Value] [Description]
1. Reagent; 5 uL; 2500 lymphoblastoid cells/well
2. Time; 5 hr; 37 C incubation
4. Controls; 23 nL; Tetraoctylammonium bromide 6.4pM to 92 uM
5. Time; 24 hr; 37 C incubation
6. Reagent; 5 uL; CellTiter Glo reagent
7. Time; 30 min; Room Temperature
8. Detection; Luminescence; Viewlux plate reader
Keywords: cell viability, cytotoxicity, lymphoblastoid cell line, luminescence, NTPHTS, NTPHTS_NCGC, NIEHS, DSSTox, MLSMR, MLSCN, NIH Roadmap, qHTS, NCGC
For orientation: qHTS replaces the single test concentration by a dilution series.
For the molecule `Cc1cc(-c2ccc(N)c(C)c2)ccc1N`, the Potency result was “inactive”.
To `CCCN(CCC)c1c([N+](=O)[O-])cc(C(F)(F)F)cc1[N+](=O)[O-]` belongs “inactive”.
The entry for `FC(Cl)(Cl)Cl` is “inactive”.
As to `OCCOCCO`, the Potency entry is “inactive”.
The entry for `Nc1ccc(-c2ccc(N)c(Cl)c2)cc1Cl` is “inactive”; for `CCCCCOC(=O)c1ccccc1C(=O)OCCCCC` it is “inactive”.
To `ClC=CCl` belongs “inactive”; to `N#CCCCCC#N`, “inactive”; to `CCNCC`, “inactive”.
To `ClC(Cl)Br` belongs “inactive”.
Take `CN(C)c1ccc(N=Nc2ccccc2)cc1`: the Potency entry is “inactive”.
On to `Nc1cc(Cl)ccc1Cl`, for which the Potency result is “inactive”.
To `Nc1ccc(Cc2ccc(N)c(Cl)c2)cc1Cl` belongs “inactive”; to `CCCCCCCCCCCCCl`, “inactive”; to `Nc1c(Br)cc([N+](=O)[O-])cc1[N+](=O)[O-]`, “inactive”.
The entry for `CCCBr` is “inactive”; for `O=P(OCCCl)(OCCCl)OCCCl` it is “inactive”.
As for `COC(=O)c1ccccc1N`, the Potency result was “inactive”.
Turning to `Nc1cccc2ccccc12`, the Potency was 39.8 µM (active).
The entry for `Clc1ccc(Cl)c(Cl)c1` is “inactive”; for `S=c1[nH]c2ccccc2[nH]1` it is “inactive”; for `Cc1ccc2c(c1N)C(=O)c1ccccc1C2=O` it is “inactive”.
In the case of `BrCC(Br)C1CCC(Br)C(Br)C1` (stereo not given), the Potency entry is “inactive”.
The entry for `Oc1ccc(Cl)c(Cl)c1` is “inactive”; for `N#CC(Cl)(Cl)Cl` it is “inactive”; for `CN(C)C(=O)Nc1cccc(C(F)(F)F)c1` it is “inactive”.
With `ClCCOCOCCCl`, the Potency entry is “inactive”.
`c1ccc(OCC2CO2)cc1` (stereo not given): the Potency result was “inactive”.
The entry for `CC(=O)NNc1ccccc1` is “inactive”; for `Brc1cccc(-c2ccccc2)c1` it is “inactive”.
The entry for `Clc1ccc(C(c2ccccc2Cl)C(Cl)(Cl)Cl)cc1` (stereo not given) is “inactive”; for `C=CC(=O)OCC(CC)CCCC` (stereo not given) it is “inactive”.
To `Nc1ccc([N+](=O)[O-])cc1N` belongs “inactive”.
`Cc1cccc(N)c1C`: the Potency entry was “inactive”.
The entry for `O=[N+]([O-])CCO` is “inactive”; for `Cc1ccccc1[N+](=O)[O-]` it is “inactive”; for `O=C(Cl)OCc1ccccc1` it is “inactive”.
Turning to `ClCc1ccccc1`, the Potency entry is “inactive”.
To `c1ccc2c(c1)CCNC2` belongs “inactive”.
On to `ClCC(Br)CBr` (stereo not given), for which the Potency entry was “inactive”.
